Source: the supplement of paper PMC11219838
A number with no mark means an inactive call.

Experiments:
[1] = test system: Caenorhabditis elegans dauer (daf-2(e1370)); test: proportion of mobile C. elegans dauer larvae relative to DMSO control (fraction of DMSO control); higher = more viable, less nematicidal, active = 0.63 or less; extreme values may be limits of the assay; conditions: 60 µM; 5 days; temperature: 20 °C
In short: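 Synchronized C. elegans daf-2(e1370) larvae were held at 25 °C for 48 h on MYOB plates with E. coli OP50 to form dauers, and about 20 dauers were added per 96-well well in liquid NGM. Compound was pinned to 60 µM final (0.6% v/v DMSO), and sealed plates were shaken at 200 rpm for 5 days at 20 °C. The proportion of mobile worms was scored under a dissection microscope relative to DMSO controls and averaged over two biological replicates.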

Ditylenchus dipsaci = test: proportion of mobile D. dipsaci (mixed stage) relative to DMSO control (fraction of DMSO control); higher = more viable, less nematicidal, active = 0.86 or less; extreme values may be limits of the assay; conditions: 60 µM; 5 days; temperature: 20 °C
In short: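 D. dipsaci were grown on pea plants in Gamborg B-5 agar and extracted through a filter funnel into water, and about 20 worms were added per 96-well well in distilled water. Compound was pinned to 60 µM final (0.6% v/v DMSO), and sealed plates were shaken at 200 rpm for 5 days at 20 °C. After 2 µL 1 M NaOH was added, mobile worms were scored microscopically. Mobility was expressed relative to DMSO controls and averaged over two biological replicates.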

| SMILES | proportion of mobile C. elegans dauer larvae [1] | proportion of mobile D. dipsaci (Ditylenchus dipsaci) |
| --- | --- | --- |
| CCc1cccc(C)c1NC(=O)CSc1nnc(-c2ccccc2)o1 | 1 | 1 |
| COc1cccc(-c2noc(-c3c(F)cccc3F)n2)c1 | 1 | 1 |
| Brc1ccccc1-c1nc(-c2ccccn2)no1 | 0.738 | 1 |
| Clc1cccc(-c2nc(-c3ccccc3Cl)no2)c1 | 1 | 1 |
| Cc1cccc(-c2noc(COc3ccc(Cl)cc3)n2)c1 | 1 | 1 |
| Cc1cccc(-c2noc(-c3ccc(C)c(Cl)c3)n2)c1 | 1 | 1 |
| COc1ccc(-c2noc(-c3cccc(Cl)c3)n2)cc1 | 1 | 1 |
| COc1ccc(-c2noc(COc3ccc(C)cc3C)n2)cc1 | 1 | 1 |
| CCCC(=O)Nc1ccccc1-c1nc(-c2ccncc2)no1 | 1 | 1 |
| CC(C)(C)c1ccc(-c2nnc(SCC(=O)c3ccc(F)cc3)o2)cc1 | 1 | 1 |
| Ic1ccccc1-c1nc(-c2cccnc2)no1 | 1 | 1 |
| O=C(CSc1nnc(-c2ccccc2)o1)Nc1ccc(F)cc1F | 1 | 1 |
| Clc1ccc(OCc2ccccc2)c(-c2nc(-c3cccnc3)no2)c1 | 1 | 0.917 |
| Cc1cc(C)cc(NC(=O)CSc2nnc(-c3ccccc3)o2)c1 | 1 | 1 |
| Cc1cc(OCc2nc(-c3cccnc3)no2)ccc1Cl | 1 | 1 |
| Cc1ncc2c(c1-c1noc(-c3ccccc3)n1)CCC2 | 0.929 | 1 |
| Cc1ccc(-c2nc(C3CCCCC3)no2)cc1 | 1 | 1 |
| Cn1cc(C(=O)CSc2nnc(-c3ccccc3)o2)c2ccccc21 | 1 | 1 |
| Brc1ccc(OCc2nc(-c3ccc4c(c3)OCO4)no2)cc1 | 1 | 1 |
| CCOc1cc(-c2nc(-c3cc4ccccc4nc3OC)no2)cc(OCC)c1OCC | – | 1 |
| Cc1cc(OCc2nc(-c3ccc(NC(=O)c4ccc5c(c4)OCO5)cc3)no2)ccc1Cl | – | 1 |
| COc1ccc(CCC(=O)Nc2ccc(-c3noc(-c4ccccc4C)n3)cc2)cc1 | – | 1 |
| COc1nc(-c2ccccc2)ccc1-c1noc(C(C)C)n1 | 1 | 1 |
| Ic1ccc(CSc2nnc(-c3ccco3)o2)cc1 | 1 | 1 |
| COc1ccc(-c2nnc(SCC(=O)Nc3ccc(Cl)cc3C)o2)cc1 | 1 | 1 |
| Fc1ccc(OCc2nc(-c3ccc(Cl)cc3)no2)cc1 | – | 1 |
| COc1ccc(Cl)cc1-c1noc(-c2ccccc2C)n1 | – | 1 |
| COc1ccc(CC(=O)Nc2ccc(-c3noc(-c4ccc(F)cc4)n3)cc2)cc1 | 1 | 1 |

| SMILES | proportion of mobile C. elegans dauer larvae [1] | proportion of mobile D. dipsaci (Ditylenchus dipsaci) |
| --- | --- | --- |
| CC(=O)Nc1ccc(-c2nnc(SCc3ccccc3)o2)cc1 | – | 1 |
| Cc1ccc(-c2nc(-c3ccccc3Br)no2)cc1 | – | 1 |
| Cc1csc(NC(=O)CSc2nnc(-c3ccccc3Cl)o2)n1 | 1 | 1 |
| COc1ccccc1-c1nnc(SCc2ccccc2C#N)o1 | – | 1 |
| COc1nc(C)ccc1-c1noc(-c2ccccc2C)n1 | 1 | 1 |
| Cc1cccc(OCc2nc(-c3ccccc3)no2)c1 | – | 1 |
| O=C(Nc1cccnc1)c1ccccc1-c1nc(-c2ccc(Cl)cc2)no1 | – | 1 |
| Clc1ccc(SCc2nc(-c3ccccc3)no2)cc1 | – | 1 |
| Clc1cccc(-c2nc(-c3cccnc3)no2)c1 | 1 | 1 |
| Cn1c(SCc2nc(-c3ccccc3)no2)nnc1-c1ccco1 | 1 | 1 |
| O=C(Nc1ccccc1-c1nc(-c2ccncc2)no1)c1ccc(Cl)cc1 | 1 | 1 |
| Cc1cc(Br)ccc1OCc1nc(-c2ccccn2)no1 | – | 1 |
| Clc1ccc(OCc2nc(-c3ccncc3)no2)cc1 | 0.645 | 1 |
| O=C(CSc1nnc(-c2ccc(Cl)cc2)o1)NC1CCCCC1 | – | 1 |
| COc1ccc(-c2noc(-c3ccc(Br)cc3)n2)cc1 | 1 | 1 |
| c1ccc2c(-c3nc(-c4ccncc4)no3)cccc2c1 | – | 1 |
| Clc1cccc(OCc2nc(-c3ccncc3)no2)c1 | 1 | 1 |
| Ic1ccc(OCc2nc(-c3ccncc3)no2)cc1 | 1 | 1 |
| CNC(=O)c1ccccc1-c1nc(-c2ccc(F)cc2)no1 | 1 | 1 |
| COc1ccccc1OCc1nc(-c2ccc(Br)cc2)no1 | 1 | 1 |
| Cc1cccc(OCc2nc(-c3ccc(-n4cccc4)cc3)no2)c1 | 1 | 1 |
| Cc1ccc(OC(C)c2nc(-c3cccnc3)no2)cc1 (centres undefined) | – | 1 |
| Cc1ccccc1-c1noc(-c2cccc(Br)c2)n1 | 1 | 1 |
| COc1cccc(-c2noc(COc3cccc(C)c3)n2)c1 | 1 | 1 |
| Brc1ccccc1-c1nc(-c2ccccc2)no1 | – | 1 |
| CCOc1ccccc1-c1nc(-c2ccc(NC(=O)c3ccncc3)cc2)no1 | 1 | 1 |
| CN(C)c1ccc(-c2nnc(SCc3ccccc3)o2)cc1 | 1 | 1 |
